Measured values as given in PubChem BioAssay AID1224921 (Broad Institute, 2016).
The campaign covered roughly 1,400 compounds. About 350 (25%) were called active. About 2% were inconclusive and are not listed. How the calls were made is not given here. A selection follows. Results with a measured potency or affinity are listed apart.

Assay: C. difficile growth inhibition, confirmation, 4-point retest (AID 1224921);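 further: plate controls were DMSO wells for no effect and levofloxacin 16 µg/mL wells for full effect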
Settings: Clostridioides difficile clinical isolate growth, OD600, 24 h, hits give low values; at 30 µM unless noted

Max activity, inactive:
CNC[C@@H]1Oc2cc(-c3cccnc3)ccc2S(=O)(=O)N([C@@H](C)CO)C[C@H]1C -5.58% [at 1.95 µM]
COc1ccc(-c2cnc3c(c2)C(=O)N([C@H](C)CO)C[C@H](C)[C@H](CN(C)C(=O)Nc2ccc(F)cc2)O3)cc1 13.9%
Cc1ccc(-c2ccc3c(c2)O[C@H](CN(C)Cc2ccncc2)[C@H](C)CN([C@@H](C)CO)S3(=O)=O)cc1 37.3%
CCS(=O)(=O)Nc1ccc2c(c1)C(=O)N(C)C[C@@H](OC)[C@@H](C)CN(CC1CCCC1)[C@H](C)CO2 10.5%
C[C@H](CO)N1C[C@H](C)[C@@H](CN(C)Cc2ccncc2)Oc2cc(C3=CCCCC3)ccc2S1(=O)=O 25.5% [at 28.5 µM]
O=C(C[C@@H]1C[C@@H]2c3cc(NC(=O)CC4CC4)ccc3O[C@@H]2[C@@H](CO)O1)NCc1cc(F)ccc1F 18.5%
CO[C@@H]1CN(C)C(=O)c2cc(NC(=O)C3CCC3)ccc2OC[C@@H](C)N(Cc2ccncc2)C[C@@H]1C -8.85% [at 8 µM]
C[C@H]1CN([C@@H](C)CO)S(=O)(=O)c2ccc(-c3ccccc3F)cc2O[C@@H]1CN(C)Cc1cccnc1 16.6%
CO[C@@H]1CN(C)C(=O)c2ccc(NC(=O)c3ccc(Oc4ccccc4)cc3)cc2OC[C@@H](C)N(C(C)=O)C[C@H]1C -13.9% [at 2.1 µM]
O=C(C[C@@H]1C=C[C@@H](NC(=O)c2cccc(F)c2)[C@H](CO)O1)Nc1nccs1 13.9%
COc1ccc(S(=O)(=O)Nc2ccc3c(c2)C(=O)N([C@@H](C)CO)C[C@@H](C)[C@@H](CN(C)C(=O)CCC(F)(F)F)OCCCC[C@H](C)O3)cc1 -14.1% [at 8 µM]
CO[C@H]1CN(C)C(=O)c2cc(NS(=O)(=O)c3cccc(F)c3)ccc2OC[C@@H](C)N(Cc2cc(F)ccc2F)C[C@H]1C -7.98% [at 1.95 µM]
C[C@H](CO)N1C[C@H](C)[C@@H](CN(C)Cc2cccnc2)Oc2cc(C#CC3CCCC3)ccc2S1(=O)=O 41.2%
CO[C@@H]1CN(C)C(=O)c2cc(NS(=O)(=O)c3ccc(Cl)cc3)ccc2OC[C@H](C)N(C(=O)NC(C)C)C[C@H]1C -5.33% [at 8 µM]
CCCN1C[C@H](C)[C@@H](OC)CN(C)C(=O)c2cc(NC(=O)c3cccc(OC)c3)ccc2OC[C@@H]1C 12.1%
CO[C@H]1CN(C)C(=O)c2ccc(NC(C)=O)cc2OC[C@H](C)N(Cc2cccc(F)c2)C[C@H]1C -6.29% [at 1.95 µM]
CCC(=O)Nc1ccc2c(c1)C(=O)N(C)C[C@H](OC)[C@@H](C)CN(C(=O)CN1CCOCC1)[C@@H](C)CO2 -6.29% [at 0.5 µM]
CCCC#Cc1ccc([C@@H]2[C@@H](CO)N(S(=O)(=O)c3cccc(F)c3)[C@H]2C#N)cc1 12.2% [at 1.95 µM]
CCC(=O)Nc1ccc2c(c1)OC[C@@H](C)N(C(=O)CC)C[C@@H](C)[C@@H](OC)CN(C)C2=O 3.79% [at 0.5 µM]
C[C@H](CO)N1C[C@H](C)[C@H](CN(C)Cc2cccnc2)Oc2cc(C#CC3CCCC3)ccc2S1(=O)=O 20.9%
COc1ccc(NC(=O)Nc2cccc3c2O[C@H](CN(C)C(=O)NC2CCCCC2)[C@@H](C)CN([C@@H](C)CO)C3=O)cc1 7.95%
CO[C@@H]1CN(C)C(=O)c2cc(NC(=O)c3ccccc3)ccc2OC[C@H](C)N(C)C[C@@H]1C 18.3%
CN(C)C(=O)C[C@H]1CC[C@H](NC(=O)C2CCOCC2)[C@@H](CO)O1 -6%
COCC(=O)N1C[C@@H](C)[C@@H](OC)CN(C)C(=O)c2ccc(NC(=O)NC(C)C)cc2OC[C@@H]1C 17.9%
CCCC(=O)Nc1ccc2c(c1)C(=O)N(C)C[C@H](OC)[C@H](C)CN(Cc1ccccc1)[C@@H](C)CO2 25.4%
COCC(=O)Nc1ccc2c(c1)OC[C@@H](C)N(Cc1ccccc1OC)C[C@@H](C)[C@@H](OC)CN(C)C2=O 16.6%
CO[C@@H]1CN(C)C(=O)c2ccc(NC(C)=O)cc2OC[C@H](C)N(Cc2cccc(F)c2)C[C@H]1C 17.2%
C[C@H]1CN([C@@H](C)CO)C(=O)c2c(c3ccccc3n2C)-c2ccccc2CO[C@H]1CN(C)Cc1cccc(C(=O)O)c1 -5.44% [at 0.5 µM]
COc1ccc(-c2ccc([C@@H]3[C@@H](C#N)N(C(=O)C4CCCC4)[C@H]3CO)cc2)cc1 25.6%
C/C=C/c1ccc2c(c1)O[C@@H](CN(C)C(=O)Cc1ccncc1)[C@H](C)CN([C@@H](C)CO)S2(=O)=O 11.6%
C[C@@H]1CN([C@H](C)CO)S(=O)(=O)c2ccc(C#CC3CC3)cc2O[C@H]1CN(C)Cc1ccccc1F 11.3% [at 1.95 µM]
COCC(=O)Nc1ccc2c(c1)OC[C@@H](C)N(Cc1ccccc1)C[C@@H](C)[C@@H](OC)CN(C)C2=O -9.27% [at 1.95 µM]
CCCNC(=O)Nc1ccc2c(c1)C(=O)N(C)C[C@@H](OC)[C@H](C)CN(Cc1ccccc1)[C@@H](C)CO2 16.6%
COc1cccc(C#Cc2ccc3c(c2)O[C@@H](CN(C)C)[C@@H](C)CN([C@H](C)CO)S3(=O)=O)c1 29.6%
CC(C)CC#Cc1ccc2c(c1)O[C@@H](CN(C)Cc1cccnc1)[C@@H](C)CN([C@@H](C)CO)S2(=O)=O 22.6%
O=C(C[C@@H]1C[C@H]2c3cc(NC(=O)Nc4ccc(C(F)(F)F)cc4)ccc3O[C@H]2[C@@H](CO)O1)NCCc1ccccc1 46.3%
COc1ccc(-c2ccc([C@@H]3[C@@H](C#N)N(C(=O)c4cccc(F)c4)[C@H]3CO)cc2)cc1 19.5%
COc1ccc(C#Cc2ccc3c(c2)O[C@@H](CN(C)C)[C@H](C)CN([C@H](C)CO)S3(=O)=O)cc1 12.4% [at 8 µM]
